Assay outcomes as filed in PubChem BioAssay.
Shn3 inh set2 = inhibitors of Schnurri-3 3'UTR reporter in osteoblasts; Clone20 osteoblast Shn3 3'UTR firefly luciferase, 24 h; inhibition, % at 12.5 µM; actives 0.52% (n = 360,000); AID 588674;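 active means mean inhibition of at least 75% with every replicate also reaching 75%; inconclusive means mean inhibition at least 75% but some replicate below; inactive means mean inhibition below 75%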;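 further: 0% = median of neutral control wells and 100% = pilot-screen positive control compound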
Peg3 prom inh = inhibitors of Peg3 promoter; HeLa PEG-Prom luciferase reporter, luminescence, overnight; inhibition, % at 20 µM; actives 1.7% (n = 360,000);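 active means inhibition of at least 50% at 20 µM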
CF NFkB inh = blocks PAF-induced NF-kB reporter in cystic fibrosis cells; inhibition, % at 5 µM; actives 0.86% (n = 360,000); AID 588850; KKLEB NF-kB-GFP reporter, GFP fluorescence overnight;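 active means at least 50% inhibition at 5 µM, scaled per plate between neutral and stimulator controls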;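 further: PAF is a Pseudomonas aeruginosa culture filtrate used as stimulus; plate controls were PAF-stimulated DMSO wells for no effect and unstimulated DMSO wells for full effect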
HIF-2a block = blocks HIF-2a reporter activity. 786-0 RCC cells HIF-2a reporter, luciferase luminescence, overnight. inhibition, % at 18.8 µM. actives 0.72% (n = 360,000). AID 624352;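 active means inhibition of the luminescence signal of 40% or more relative to plate controls, in a single-dose primary screen at 18.75 µM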
KKLEB tox = CF airway cell cytotoxicity counter-screen. KKLEB CF airway cells viability, ATPlite luminescence, overnight; active compounds read low; cells stimulated with P. aeruginosa culture filtrate. actives 0.36% (n = 360,000). AID 602141. activity change (cytotoxicity), % at 5 µM;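 active means corrected activity change at or below -50% at 5 µM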
MITF TRPM1 inh = inhibitors of MITF-driven TRPM1 promoter in melanoma cells; SK-MEL-5 TRPM1 promoter luciferase, 24 h; inhibition, % at 12.5 µM; actives 0.83% (n = 330,000);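 active means mean inhibition across replicates of 60% or more, whatever share of single replicates reaches that level; inconclusive means some that reach 60%, reason not given; inactive means mean inhibition across replicates below 60%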
Numbers without * were called inactive; ? = inconclusive; · = not tested or not shown. This is a sample that favours compounds with a hit; in the whole collection about 2.8% have one here.

SMILES	Shn3 inh set2	Peg3 prom inh	CF NFkB inh	HIF-2a block	KKLEB tox	MITF TRPM1 inh
COc1cccc2c1O[C@H]1C(=O)CC[C@H]3CN(C)CCC231 (stereo partly drawn)	89.4*	-2.8	23.3	8.8	-17.6	-14.4
Cc1ccc(Cn2nc(C(=O)Nc3ccc(Br)cc3)cc2C)cc1	14.4	-310.5	-10.0	-272.0	2.0	-36.0
COc1ccc(/C=N\N=C(N)N)cc1	14.2	14.2	-2.8	7.1	13.7	-0.9
CC(=O)OC(C)(C)/C=C/C(=O)[C@](C)(O)C1[C@H](O)C[C@@]2(C)C3CC=C4C(C[C@H](O)C(=O)C4(C)C)[C@]3(C)C(=O)C[C@]12C (stereo partly drawn)	62.4	104.3*	83.6*	72.4*	-89.2*	90.8*
O=C1NC(=O)C(=Cc2ccc(-c3ccc(F)cc3O)o2)C(=O)N1	18.4	8.5	39.3	48.1*	-5.0	46.3
CC(C)(O)/C=C/C(=O)C(C)(O)C1C(O)CC2(C)C3CC=C4C(C=C(O)C(=O)C4(C)C)C3(C)C(=O)CC12C (stereo not drawn)	89.5*	99.2*	85.6*	91.2*	-62.0*	·
CC(C)(C)n1nnnc1C(C1CC1)N1CCC(n2c(=O)[nH]c3ccccc32)CC1 (stereo not drawn)	5.1	22.6	-3.0	-1.9	1.7	·
Cc1cccc(C)c1-n1nnnc1C(c1cccs1)N1CCC(n2c(=O)[nH]c3ccccc32)CC1 (stereo not drawn)	-20.1	28.6	-0.4	8.6	-7.5	·
CC(Cc1ccccc1)NC(=O)Cc1ccc([N+](=O)[O-])cc1 (stereo not drawn)	-72.9	18.4	-7.8	9.7	-1.4	-10.7
COc1ccc(-n2c(/C=C/c3ccc(O)c(O)c3)nc3ccccc3c2=O)cc1	-40.6	55.0*	-30.4	18.2	-11.3	8.6
CC1=C(C)CC2(CC1)C(=O)NC(=O)NC2=O	-41.2	60.6*	-20.7	-3.6	20.4	4.0
COC(C)(C)CCCC(C)C/C=C/C(C)=C/C(=O)OC(C)C (stereo not drawn)	-10.0	-2.5	10.5	4.2	-2.8	7.2
COC(=O)C1=C(c2ccc(OC)c(OC)c2)C[C@@H]2CC[C@H]1N2C(=O)NCc1cc(C)oc1C(F)(F)F	5.8	13.5	12.2	15.5	-2.6	-1.9
O=C1NC(=O)C(=Cc2ccc(-c3ccc(Cl)cc3)o2)C(=O)N1	82.7	101.7*	-3.1	13.6	2.2	67.7*
Cc1cccc(-c2nc3ccc(C(=O)N4CCC5(CC4)OCCO5)cc3nc2-c2cccc(C)c2)c1	7.4	56.3*	18.2	8.7	-5.8	-8.4
COC(=O)C1(F)C(=O)NC(=O)NC1O (stereo not drawn)	·	·	·	7.3	·	·
CSCCC(c1nnnn1C1CCCCC1)N1CCC(n2c(=O)[nH]c3ccccc32)CC1 (stereo not drawn)	16.5	46.1	32.9	-15.0	2.5	·
CCc1cc(=O)[nH]c(SCCCF)n1	-3.1	18.8	-2.2	11.0	12.2	6.5
CCOP(=O)(OCC)C(C)(C)NC(=O)C(Cl)(Cl)Cl	-4.1	6.5	-13.7	16.6	-9.7	-3.2
CC1(C(=O)O)CC12c1ccccc1-c1ccccc12 (stereo not drawn)	-18.5	-15.2	-7.9	13.0	3.0	0.4
CCN(CC)C(=O)c1ccc(NC(=O)c2cccc(C(F)(F)F)c2)cc1	19.9	-28.6	1.0	-31.7	-1.7	-15.2
CC1Oc2cc3c(-c4c(O)cc(O)c5c(O)c6c(cc45)OC(C)C(C)C6=O)c(O)cc(O)c3c(O)c2C(=O)C1C (stereo not drawn)	87.9*	70.1*	67.3*	-7.8	-55.9*	82.3*
O=C1NC(=O)C(=Cc2c(Cl)cccc2Cl)C(=O)N1	23.2	14.7	58.8*	26.0	-37.6	23.0
CN(C)c1ccc(/C=C/C=C2/C(=O)NC(=O)N(c3ccccc3)C2=O)cc1	18.5	103.3*	70.5*	3.3	-27.1	83.1*
COc1ccc(-c2cc(-c3ccccc3)[n+](C)c(-c3ccccc3)c2)cc1	15.4	34.2	20.2	16.5	-14.6	65.9*
SMILES	Shn3 inh set2	Peg3 prom inh	CF NFkB inh	HIF-2a block	KKLEB tox	MITF TRPM1 inh
O=C1NC(=O)C(CCc2ccncc2)(Cc2cccc(Cl)c2Cl)C(=O)N1c1ccc(Br)cc1 (stereo not drawn)	-11.6	56.5*	27.8	23.9	-22.0	12.2
C=CC(=O)OCCO	-9.1	2.1	29.6	9.6	-6.2	-1.4
N#Cc1ccc(NC(=O)CN2C(=O)NC3(CCCCCCC3)C2=O)cc1Cl	39.3	2.8	5.7	9.9	-22.2	-4.1
O=C1NC(=O)C(=Cc2cn(CCOc3ccc4c(c3)OCO4)c3ccccc23)C(=O)N1	13.3	63.7*	-3.7	13.0	-19.2	-1.3
Cc1ccc2c(C)c3ccc4ccccc4c3c[n+]2c1	12.8	55.3*	-125.8	0.2	6.3	67.8*
CC(C)(C)n1cccc1/C=C1\C(=O)NC(=O)N(c2ccccc2)C1=O	-36.1	-5.7	-25.8	-9.1	15.6	4.0
Cc1ccc(N2C(=O)NC(=O)/C(=C\C=C\c3ccco3)C2=O)cc1	71.3	46.7	52.1*	42.2*	-5.5	101.8*
O=C1C2CCCC1C(N1CCCCC1)CC2 (stereo not drawn)	4.3	8.8	-3.7	22.2	4.2	-8.9
CCOC(=O)[C@]12Cc3cc(Cl)ccc3[C@H]1N(C1CCCCC1)C(=O)c1cc(OC)ccc12	·	·	·	89.0*	·	·
Cn1cc(/C=C2\C(=O)NC(=O)N(c3ccccc3)C2=O)c2ccccc21	4.6	21.6	-0.7	5.2	-3.5	-16.5
CCN1/C(=C/C=C/C2=[N+](CC)c3ccccc3C2(C)C)C(C)(C)c2ccccc21	79.5	96.4*	-84.8	39.3*	-42.5	·
CC1CCN(C(CC(=O)c2ccccc2)C(=O)c2ccccc2)CC1 (stereo not drawn)	10.4	104.7*	39.9	-143.1	-14.2	3.1
Oc1c(Cl)cccc1Cc1cc(Cl)cc(Cl)c1O	25.8	48.8	61.0*	-3.3	-19.0	-3.0
